HP1b chromo inh: HTS for Inhibitors of HP1-beta Chromodomain Interactions with Methylated Histone Tails. Chromobox protein homolog 1 (Homo sapiens), P83916. AlphaScreen HP1-beta / biotin-H3K9me3 peptide binding. Potency, µM (titrated, usually from 114 µM), without a hit: at the top dose activity change, negative = inhibition, most hits filed as inhibitors. 0.56% of 390,000 active; also: nearly all actives have a fitted effect of over 70% in size
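Compound inhibition of the preformed complex between 50 nM HP1-beta and 50 nM biotinylated H3K9me3 peptide was read by AlphaScreen. Buffer was PBS pH 7.4 with 0.01% Tween-20. Incubations ran 30 min at room temperature, with 10 ug/mL donor/acceptor beads.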
BAZ2B inh: qHTS Assay for Inhibitors of BAZ2B | 4.4% of 360,000 active | Bromodomain adjacent to zinc finger domain protein 2B (Homo sapiens), Q9UIF8 | AlphaScreen BAZ2B-H3K14Ac peptide displacement | Potency, µM (titrated, usually from 114 µM), for inactives: top-dose activity change, negative = inhibition, usual class: inhibitors | AID 504333, 2011; also: % is scaled to controls: 0 for no effect and ±100 for the full control effect; nearly all actives have a fitted effect of over 60% in size
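AlphaScreen displacement: compounds (up to 110uM) incubated 30 min at room temperature with a preformed 50 nM BAZ2B/50 nM biotinylated H3K14Ac peptide complex in PBS pH 7.4 with Tween-20. Donor and acceptor beads at 10 ug/mL final added, 20 min light-protected before reading.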
JMJD2A Tudor: qHTS Assay for Inhibitors of JMJD2A-Tudor Domain; Lysine-specific demethylase 4A (Homo sapiens), O75164; AlphaScreen JMJD2A-Tudor / H3K4me3 peptide binding; Potency, µM (titrated, usually from 114 µM), inactives show at the highest dose activity change, negative = inhibition, usual class: inhibitors; 4.4% of 390,000 active; also: % is scaled to controls: 0 for no effect and ±100 for the full control effect; nearly all actives have a fitted effect of over 50% in size
GLS inhibitor: qHTS for Inhibitors of Glutaminase (GLS) | Glutaminase kidney isoform, mitochondrial (Homo sapiens), O94925 | GLS enzymatic activity, qHTS titration | Potency, µM (doses to about 45.5 µM), without a hit: at the top dose activity change, negative = inhibition, hits mostly inhibitors | 0.21% of 410,000 active | AID 624170, 2012; also: % is scaled to controls: 0 for no effect and ±100 for the full control effect
Target sequence (O94925 whole entry, looked up, canonical isoform): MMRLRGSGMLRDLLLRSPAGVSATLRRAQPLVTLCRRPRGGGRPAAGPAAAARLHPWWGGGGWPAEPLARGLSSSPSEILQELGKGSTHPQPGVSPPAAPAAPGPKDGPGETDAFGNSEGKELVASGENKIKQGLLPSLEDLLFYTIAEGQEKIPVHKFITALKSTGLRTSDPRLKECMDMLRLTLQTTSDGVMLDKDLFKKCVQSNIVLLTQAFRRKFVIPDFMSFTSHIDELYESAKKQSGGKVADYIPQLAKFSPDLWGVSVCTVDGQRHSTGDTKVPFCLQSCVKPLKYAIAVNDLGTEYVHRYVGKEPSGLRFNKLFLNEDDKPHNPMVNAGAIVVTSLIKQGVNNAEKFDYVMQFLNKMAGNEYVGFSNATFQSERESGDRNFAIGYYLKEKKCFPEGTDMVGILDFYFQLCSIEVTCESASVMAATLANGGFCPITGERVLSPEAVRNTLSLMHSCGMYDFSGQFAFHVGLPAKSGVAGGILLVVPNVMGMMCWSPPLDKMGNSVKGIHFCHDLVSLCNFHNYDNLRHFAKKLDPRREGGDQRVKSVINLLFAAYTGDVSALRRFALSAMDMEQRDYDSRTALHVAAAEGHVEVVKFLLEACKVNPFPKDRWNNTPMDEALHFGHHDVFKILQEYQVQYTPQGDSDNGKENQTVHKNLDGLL
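hKGA in 45 mM KH2PO4 pH 8.2, 0.02% Tween-20 with pin-transferred compounds; 1 mM L-glutamine (stock) plus glutamate oxidase/HRP/Amplex Red coupling added. Fluorescence read initially and after 30 min at RT.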
G9a block: qHTS Assay for Inhibitors of Histone Lysine Methyltransferase G9a. Histone-lysine N-methyltransferase EHMT2 (Homo sapiens), Q96KQ7. G9a H3K9 monomethylation, AlphaScreen, 2 h. Potency, µM (top dose mostly 102 µM), without a hit: at the top dose activity, negative = inhibition, usual class: inhibitors. 8.8% of 350,000 active. AID 504332, 2011; also: % is scaled to controls: 0 for no effect and ±100 for the full control effect; nearly all actives have a fitted effect of over 75% in size
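AlphaScreen read-out: biotin-H3K9 peptide (500 nM) methylation by 20 nM enzyme with 20 uM SAM, 2 h at room temperature after 15 min compound preincubation; anti-monomethyl H3K9 antibody plus donor/acceptor beads, 10 min dark.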
* hit, by the source's call; ? = inconclusive; . = no result given; [ ] = dose if it differs, or a comment. Rows were chosen to be rich in hits. Some 10% of all compounds tested hit in one or more screens of this group. Calls follow the shape of the dose curve; as a rule, active = well fitted curve in the direction sought with a large enough effect; inconclusive = small, poorly fitted or top-dose-only effect, or another doubt; inactive = no such curve, though single readings can be large; an effect the other way counts as inactive or inconclusive. Potency is read from the fitted curve at half-maximal effect.

SMILES	HP1b chromo inh	BAZ2B inh	JMJD2A Tudor	GLS inhibitor	G9a block
CNC(=S)/N=C(\Nc1ccc(C)cc1)c1ccccc1	-13%	-34%	-13%	-6%	.
CCc1ccc(CNc2ccc3c(c2)ncn3C)cc1	?	45µM*	?	1%	3.2µM*
Cc1cc(/C=c2\sc3nc4ccccc4n3c2=O)c(C)n1-c1ccc(C(=O)O)cc1	-17%	?	-23%	-4%	25µM*
NC(=O)c1nnsc1-c1ccco1	9%[57 µM]	.	-2%	4%	.
O=C(NC(=S)Nc1ccc(N2CCOCC2)cc1)c1cccc(Cl)c1	?	18µM*	?	3%	28µM*
CN1CCCC(CC2Oc3ccccc3Sc3ccccc32)C1 (configuration not stated)	?	50µM*	8.9µM*	-12%	?
CN(C)CCOCCP(=O)(c1ccccc1)c1ccccc1	10%	12%	-23%	-19%	22%
CCCCN(Cc1ccc(Cl)c(Cl)c1)c1ccc(Br)cn1	165%	.	106%	.	.
Cc1ccc(C)n1-n1cnc2sc(-c3ccccc3)cc2c1=O	2%	-30%	-25%	3%	16%[12.7 µM]
CC(=O)Nc1ccccc1-c1nc2ccc(C(=O)N3CCN(c4cccc(C)c4)C(C)C3)cc2[nH]c1=O (configuration not stated)	34%	-29%	-32%	12%	?
O=C(c1ccc([N+](=O)[O-])s1)N1CCN(c2ncccn2)CC1	.	.	.	0%	.
CCNc1ncc2nc(-c3ccc(OC)cc3)c(=O)n(Cc3cccs3)c2n1	.	.	.	.	2%[0.501 µM]
COc1cc(C2NC(=O)N(C)C3=C2C(=O)N(c2ccccc2)C3)ccc1O (configuration not stated)	34%	-16%	-9%	1%	2%[59 µM]
Cc1cc(C(=O)COC(=O)c2ccc(O)cc2)c(C)n1Cc1ccco1	?	50µM*	?	-6%	?
Cc1ccc(C(=O)N2C(CC(=O)Nc3ccc(Cl)cc3)C(=O)NC3CCCCC32)cc1 (configuration not stated)	31%	?	1%	-13%	.
O=C(CSc1ccccc1C(=O)N1CCN(c2ccccc2)CC1)N1CCCC1	43%	-5%	3%	2%	13µM*
CN(C)c1ccc2c(c1)C(=NO)c1ccccc1-2	45µM*	.	40µM*	15%	.
CC(=O)Nc1ccc(S(=O)(=O)c2cc(O)ccc2O)cc1	?	-37%	-13%	8%	13µM*
C=CC[C@@H](CC(=O)N(CCO)Cc1ccccc1)C(=O)N[C@H](COC(=O)[C@H](CC=C)CC(=O)OC(C)(C)C)Cc1c[nH]c2ccccc12	10%	.	?	-10%	.
CC(C)(C)c1ccccc1OCCCCCNCCO	?	?	3.2µM*	0%	?
c1ccc2[nH]c(C3CC3)nc2c1	-11%	-19%	-15%	0%	0%[59 µM]
O=c1c2c(-c3ccccc3)csc2ncn1/N=C/c1cccc([N+](=O)[O-])c1O	-16%	50µM*	79µM*	34%	40µM*
CCN(C(=O)COC(=O)c1ccc(OC)c(S(=O)(=O)N(C)Cc2ccccc2)c1)C1CCS(=O)(=O)C1 (configuration not stated)	21%	7%	-11%	3%	?
O=C(Oc1ccc(Br)cc1C(=S)N1CCOCC1)c1ccccc1	-15%	10%	-20%	-8%	45µM*
Cc1nn(C)c(C(=O)Sc2cccc(Cl)c2)c1[N+](=O)[O-]	99%	-10%	4%	23%	?
SMILES	HP1b chromo inh	BAZ2B inh	JMJD2A Tudor	GLS inhibitor	G9a block
Cc1[nH]c2ccccc2c1C(=O)CSc1ccc(Cl)cc1	?	-25%	22µM*	?	-30%
N=C1/C(=C/c2ccc(-c3cccc(C(=O)O)c3)o2)C(=O)N=C2SC(CC(=O)N3CCOCC3)=NN12	?	25µM*	20µM*	?	?
Cc1cc(C(=O)CN2C(=O)C(=O)N(Cc3ccccc3)C2=O)c(C)n1CC1COc2ccccc2O1 (configuration not stated)	12%	-13%	-23%	-13%	-2%
O=C(CC1C(=O)NCCN1Cc1ccccc1)NCCCOc1cccnc1 (configuration not stated)	23%	-9%	-18%	2%	50µM*
CCCN1C(=O)C(=O)c2cc(C)ccc21	30%	.	-9%	-7%	.
Cc1ccccc1C(c1c(C)n(C)n(-c2ccccc2)c1=O)c1c(C)n(C)n(-c2ccccc2)c1=O	42%	1%	-4%	-11%	1%[59 µM]
C[C@@H]1C(=O)N(c2ccccc2)[C@@H]1c1ccncc1	39%	.	1%	-4%	.
COc1cc(/C=N/Nc2cc(C)nc(N)n2)ccc1O	29%	-12%	-7%	10µM*	14%
COc1cc(-c2nnc(SCC(=O)N3CCCC3)o2)cc(OC)c1OC	-20%	31%	-12%	2%	-17%[59 µM]
CC(C)Oc1ccc(F)cc1-c1cc(C(=O)NCc2ccc(F)cc2)[nH]n1	.	.	.	-2%	.
COc1cc2cc3c(N)c(C(=O)Nc4sc(C)c(C)c4C#N)sc3nc2cc1OC	?	56µM*	79µM*	-1%	-39%[59 µM]
CCC1CSC(Nc2ccc(C(=O)/C=C/c3cccc(C)c3)cc2)=N1 (configuration not stated)	28%	?	-30%	0%	2.8µM*
O=C(COc1cccc2cccnc12)NNC(=S)Nc1ccccc1	.	2%	.	.	18µM*
O=C(COC(=O)/C=C/c1cccc(F)c1)Nc1ncccn1	-5%	56µM*	?	?	71µM*
COc1cccc2sc(N(Cc3cccnc3)C(=O)c3ccc4c(c3)OCCO4)nc12	14%[57 µM]	-30%	-31%	-7%	-26%[59 µM]
Cc1ccc(CNC(=O)CCc2cn(Cc3ccc(C)cc3)c3ccccc23)cc1	33%	-14%	-7%	-2%	4%[59 µM]
CCc1nc2ccc(C(=O)Nc3cc(-c4ccccc4)ccc3OC)cn2c1N(CCN(C)C)CC1CC1	.	.	.	1%	.
COCCn1c(=S)[nH]c2cc(C(=O)NCCCN3CCOCC3)ccc2c1=O	69%	?	25µM*	3%	.
O=[N+]([O-])c1c(Nc2cccc(O)c2)cc(Cl)c2nonc12	-15%	?	?	2%	45µM*
O=C(O)c1ccc(-c2ccc(-c3ccccc3)cc2)o1	.	.	.	.	35µM*
O=C(NC(=S)N1CCCc2ccccc21)c1ccc(Br)cc1	1%	-32%	?	4%	45µM*

Bioassay records deposited in PubChem BioAssay by National Center for Advancing Translational Sciences (NCATS).
